In PubChem BioAssay (EPA / NIEHS):
Calls of active or inactive are those of the source. The calls were made as follows: active = hit-call score of the fitted dose curve at least 0.9, where 1 is the maximum; inactive = score below 0.9.

Columns and labels:
[1] = read-out: Transforming growth factor beta 1 (TGFb1), TGFB1 (gene 7040); assay: BSK_KF3CT_TGFb1: BioMAP Diversity Plus: KF3CT Assay for Transforming growth factor beta 1 (TGFb1) Biomarker Activity (AID 2283072); conditions: primary human keratinocytes with fibroblasts; actives raise or lower the signal
Method in brief: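 TGF-b1 ELISA on a 24 h dosed co-culture of human keratinocytes and foreskin fibroblasts; cytotoxicity tracked in parallel cultures by SRB staining.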

[2] = read-out: C-C motif chemokine 2 (Homo sapiens) (UniProt P13500); assay: BSK_KF3CT_MCP1: BioMAP Diversity Plus: KF3CT Assay for Monocyte Chemoattractant Protein 1 (MCP1/CCL2) Biomarker Activity (AID 2283073); conditions: primary human keratinocytes with fibroblasts; actives raise or lower the signal
Method in brief: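 Human keratinocyte–foreskin fibroblast co-culture; MCP-1 measured by ELISA 24 h after dosing. Bidirectional fit vs DMSO; cytotoxicity tracked by SRB total protein in parallel cultures.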

[3] = read-out: urokinase plasminogen activator (uPA), PLAU (gene 5328); assay: BSK_KF3CT_uPA: BioMAP Diversity Plus: KF3CT Assay for urokinase plasminogen activator (uPA) Biomarker Activity (AID 2283075); conditions: primary human keratinocytes with fibroblasts; actives raise or lower the signal
Method in brief: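 Skin co-culture (keratinocytes + foreskin fibroblasts), human primary; 24 h post-dose; uPA by ELISA; gain/loss fit vs DMSO baseline.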

CD40, CD40 (gene 958) [4] = assay: BSK_LPS_CD40: BioMAP Diversity Plus: LPS Assay for CD40 Biomarker Activity (AID 2283076); conditions: primary human HUVEC with PBMC; actives raise or lower the signal
Method in brief: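 HUVEC plus PBMC co-culture stimulated with LPS; CD40 quantified by ELISA 24 h after compound dosing. Fitting was bidirectional relative to DMSO. SRB staining of parallel cultures flagged overt cytotoxicity.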

[5] = read-out: E-selectin (Homo sapiens) (UniProt P16581); assay: BSK_LPS_Eselectin: BioMAP Diversity Plus: LPS Assay for Eselectin Biomarker Activity (AID 2283077); conditions: primary human HUVEC with PBMC; actives raise or lower the signal
Method in brief: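 Human umbilical vein endothelial cells co-cultured with PBMC under LPS stimulation; cell-surface E-selectin measured by ELISA 24 h after dosing. Change in either direction versus DMSO, with SRB total-protein staining in parallel cultures for cytotoxicity.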

[6] = read-out: Interleukin-8 (IL8), CXCL8 (gene 3576); assay: BSK_LPS_IL8: BioMAP Diversity Plus: LPS Assay for Interleukin-8 (IL8) Biomarker Activity (AID 2283078); conditions: primary human HUVEC with PBMC; actives raise or lower the signal
Method in brief: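 Human umbilical vein endothelial cells co-cultured with PBMC, LPS-stimulated, exposed to compound for 24 h. IL-8 quantified by ELISA; fitted in both directions against DMSO, with SRB total-protein staining of parallel cultures for cytotoxicity.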

[7] = BSK_LPS_SRB: Viability Assessment in the BioMAP Diversity Plus: LPS Assay (AID 2283079); conditions: primary human HUVEC with PBMC;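 also: total protein by sulforhodamine B absorbance as a cytotoxicity measure; measured one day after compound addition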
Method in brief: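 Co-culture of human umbilical vein endothelial cells and PBMC, read 24 h after dosing. Total protein by 0.1% SRB staining after 10% TCA fixation, absorbance at 560 nm; bidirectional fit against DMSO.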

[8] = read-out: Interleukin-1 alpha (IL1a), IL1A (gene 3552); assay: BSK_LPS_IL1a: BioMAP Diversity Plus: LPS Assay for Interleukin-1 alpha (IL1a) Biomarker Activity (AID 2283080); conditions: primary human HUVEC with PBMC; actives raise or lower the signal
Method in brief: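 Human umbilical vein endothelial cells co-cultured with PBMC and stimulated with LPS; IL-1a measured by ELISA 24 h after dosing. Bidirectional fitting against DMSO; cytotoxicity checked by SRB staining in parallel cultures.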

[9] = read-out: Monocyte Chemoattractant Protein-1 (MCP1), CCL2 (gene 6347); assay: BSK_LPS_MCP1: BioMAP Diversity Plus: LPS Assay for Monocyte Chemoattractant Protein-1 (MCP1) Biomarker Activity (AID 2283081); conditions: primary human HUVEC with PBMC; actives raise or lower the signal;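 as to AC50: secreted MCP-1 protein quantified by ELISA in culture supernatant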
Method in brief: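 Human umbilical vein endothelial cells co-cultured with PBMC, LPS-stimulated; secreted MCP-1 measured by ELISA 24 h after compound addition. Bidirectional curve fitting against DMSO baseline; SRB total-protein staining in parallel cultures for cytotoxicity.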

[10] = BSK_LPS_PGE2: BioMAP Diversity Plus: LPS Assay for Prostaglandin E2 (PGE2) Biomarker Activity (AID 2283082); conditions: primary human HUVEC with PBMC; actives raise or lower the signal;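 as to AC50: secreted prostaglandin E2 measured by ELISA in LPS-stimulated co-culture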
Method in brief: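 Primary human endothelial cells and blood mononuclear cells, co-cultured with LPS, receive test chemical; PGE2 ELISA follows at 24 h, with SRB-stained parallel cultures flagging cytotoxicity.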

[11] = read-out: Macrophage colony-stimulating factor (MCSF), CSF1 (gene 1435); assay: BSK_LPS_MCSF: BioMAP Diversity Plus: LPS Assay for Macrophage colony-stimulating factor (MCSF) Biomarker Activity (AID 2283083); conditions: primary human HUVEC with PBMC; actives raise or lower the signal
Method in brief: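 HUVEC–PBMC co-culture, M-CSF measured by ELISA 24 h after chemical dosing. Fitted in both directions relative to DMSO as negative control; overt cytotoxicity assessed by SRB total-protein staining in parallel cultures.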

[12] = read-out: Tissue Factor, F3 (gene 2152); assay: BSK_LPS_TissueFactor: BioMAP Diversity Plus: LPS Assay for Tissue Factor Biomarker Activity (AID 2283084); conditions: primary human HUVEC with PBMC; actives raise or lower the signal
Method in brief: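 Human umbilical vein endothelial cells co-cultured with PBMC were dosed with compound. Cell-surface CD142 was measured by ELISA 24 h later. Activity was fitted bidirectionally against DMSO, with SRB total-protein staining in parallel cultures for cytotoxicity.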

[13] = read-out: Vascular cell adhesion molecule 1 (VCAM1), VCAM1 (gene 7412); assay: BSK_LPS_VCAM1: BioMAP Diversity Plus: LPS Assay for Vascular cell adhesion molecule 1 (VCAM1) Biomarker Activity (AID 2283086); conditions: primary human HUVEC with PBMC; actives raise or lower the signal
Method in brief: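 Measured by ELISA: VCAM-1 in LPS-activated HUVEC/PBMC co-cultures 24 h after treatment. Values reflect bidirectional fitting with DMSO as baseline.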

CD38, CD38 (gene 952) = assay: BSK_SAg_CD38: BioMAP Diversity Plus: SAg Assay for CD38 Biomarker Activity (AID 2283087); conditions: primary human HUVEC with PBMC; actives raise or lower the signal
Method in brief: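 Measures CD38 on a human endothelial/PBMC co-culture driven by SEB and TSST-1, 24 h after compound exposure, using ELISA with fluorescence detection; DMSO defines baseline for bidirectional curve fitting.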

CD40, CD40 (gene 958) [14] = assay: BSK_SAg_CD40: BioMAP Diversity Plus: SAg Assay for CD40 Biomarker Activity (AID 2283088); conditions: primary human HUVEC with PBMC; actives raise or lower the signal
Method in brief: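 HUVEC plus PBMC co-culture, superantigen-activated, with CD40 read by ELISA 24 h after dosing. Curves fitted in both directions against DMSO. Overt cytotoxicity checked by parallel SRB total-protein staining.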

CD69, CD69 (gene 969) = assay: BSK_SAg_CD69: BioMAP Diversity Plus: SAg Assay for CD69 Biomarker Activity (AID 2283089); conditions: primary human HUVEC with PBMC; actives raise or lower the signal;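 as to AC50: cell surface CD69 protein quantified by ELISA with fluorescence detection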
Method in brief: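 Values derive from bidirectional fitting relative to DMSO vehicle. Cells: umbilical vein endothelium plus peripheral blood mononuclear cells, treated 24 h before fluorescent ELISA for CD69.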

[15] = read-out: Monocyte Chemoattractant Protein-1 (MCP1), CCL2 (gene 6347); assay: BSK_SAg_MCP1: BioMAP Diversity Plus: SAg Assay for Monocyte Chemoattractant Protein-1 (MCP1) Biomarker Activity (AID 2283090); conditions: primary human HUVEC with PBMC; actives raise or lower the signal
Method in brief: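 Values derive from bidirectional fitting of ELISA-measured MCP1 against DMSO controls. Readings were taken 24 h after dosing human vascular endothelial cells co-cultured with peripheral blood mononuclear cells under superantigen stimulation.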

[16] = read-out: E-selectin (Homo sapiens) (UniProt P16581); assay: BSK_SAg_Eselectin: BioMAP Diversity Plus: SAg Assay for Eselectin Biomarker Activity (AID 2283091); conditions: primary human HUVEC with PBMC; actives raise or lower the signal
Method in brief: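 Human umbilical vein endothelial cells co-cultured with peripheral blood mononuclear cells, SAg system. E-selectin is measured by ELISA 24 h after dosing and fitted bidirectionally against DMSO. Cytotoxicity is checked by SRB staining of parallel cultures.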

[17] = read-out: Matrix Metallopeptidase 9 (MMP9), MMP9 (gene 4318); assay: BSK_KF3CT_MMP9: BioMAP Diversity Plus: KF3CT Assay for Matrix Metallopeptidase 9 (MMP9) Biomarker Activity (AID 2283074); conditions: primary human keratinocytes with fibroblasts; actives raise or lower the signal;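 as to AC50: MMP9 protein level quantified by ELISA in the co-culture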
Method in brief: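 ELISA read-out of MMP-9 at 24 h post-dosing in a co-culture of human skin keratinocytes and foreskin fibroblasts. Gain or loss of signal was fitted in both directions against DMSO.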

Measured: AC50

Chain of E-selectin (Homo sapiens) (P16581 whole entry, looked up): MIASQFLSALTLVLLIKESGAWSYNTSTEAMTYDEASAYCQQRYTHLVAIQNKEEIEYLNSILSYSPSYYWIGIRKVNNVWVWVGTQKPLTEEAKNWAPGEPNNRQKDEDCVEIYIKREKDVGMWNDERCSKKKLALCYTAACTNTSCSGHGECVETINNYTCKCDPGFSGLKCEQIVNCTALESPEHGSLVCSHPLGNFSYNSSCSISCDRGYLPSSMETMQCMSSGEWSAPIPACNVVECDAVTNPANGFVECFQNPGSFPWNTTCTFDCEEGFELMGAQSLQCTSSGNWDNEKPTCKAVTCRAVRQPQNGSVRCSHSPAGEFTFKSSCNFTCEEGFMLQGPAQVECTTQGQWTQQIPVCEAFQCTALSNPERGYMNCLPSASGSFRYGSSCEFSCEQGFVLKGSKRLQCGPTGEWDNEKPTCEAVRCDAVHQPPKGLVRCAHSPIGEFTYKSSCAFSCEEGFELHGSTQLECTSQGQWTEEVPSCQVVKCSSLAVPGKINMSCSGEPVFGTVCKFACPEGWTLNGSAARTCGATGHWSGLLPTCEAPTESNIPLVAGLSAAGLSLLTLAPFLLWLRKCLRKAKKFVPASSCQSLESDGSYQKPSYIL

Clc1cccc(Cl)c1Cl
not listed: [17]
inactive: all other assays above

Cc1cc(Cl)ccc1N
inactive: all assays above

O=C(O)C1(c2ccc3c(c2)OC[C@H](Cc2ccc(-c4ccccc4)cc2)[C@H]3O)CCCC1
active: [2] 13.6 µM | [17] 12.9 µM | [3] 28.6 µM | CD40, CD40 (gene 958) [4] 20 µM | [13] 20 µM | CD38, CD38 (gene 952) 23.3 µM | CD40, CD40 (gene 958) [14] 20 µM | [15] 20 µM | [16] 14.1 µM
inactive: [5] | [6] | [7] | [8] | [9] | [10] | [11] | [12] | CD69, CD69 (gene 969)

CCOP(=S)(OCC)SCS(=O)(=O)C(C)(C)C
inactive: all assays above

Cc1ccccc1OP(=O)(Oc1ccccc1C)Oc1ccccc1C
inactive: [1] | [10]
active: [2] 12.1 µM | [17] 5.56 µM | [3] 20 µM | CD40, CD40 (gene 958) [4] 9.38 µM | [5] 9.59 µM | [6] 12.6 µM | [7] 12.3 µM | [8] 11 µM | [9] 12.7 µM | [11] 11.2 µM | [12] 27.5 µM | [13] 11.4 µM | CD38, CD38 (gene 952) 28.9 µM | CD40, CD40 (gene 958) [14] 12.5 µM | CD69, CD69 (gene 969) 13.8 µM | [15] 14.8 µM | [16] 30.6 µM

Oc1cccc(-c2ccccc2)c1
inactive: [1] | [2] | [3] | [6] | [8] | [11] | CD38, CD38 (gene 952) | CD69, CD69 (gene 969)
active: [17] 31.5 µM | CD40, CD40 (gene 958) [4] 20 µM | [5] 32.5 µM | [7] 29.8 µM | [9] 4.9 µM | [10] 8.25 µM | [12] 33.3 µM | [13] 20 µM | CD40, CD40 (gene 958) [14] 30.8 µM | [15] 20 µM | [16] 33.6 µM

CCOC(=O)CCN(SN(C)C(=O)Oc1cccc2c1OC(C)(C)C2)C(C)C
active: [13] 20 µM | CD38, CD38 (gene 952) 30 µM | CD40, CD40 (gene 958) [14] 29.6 µM | CD69, CD69 (gene 969) 29.3 µM | [15] 32 µM | [16] 27.7 µM
inactive: all other assays above

O=[N+]([O-])c1cccc2ccccc12
inactive: all assays above

[Cl][Sn]([c]1ccccc1)([c]1ccccc1)[c]1ccccc1
inactive: [10]
active: [1] 0.0622 µM | [2] 0.19 µM | [17] 0.0692 µM | [3] 0.168 µM | CD40, CD40 (gene 958) [4] 0.117 µM | [5] 0.305 µM | [6] 0.577 µM | [7] 1.08 µM | [8] 0.154 µM | [9] 0.258 µM | [11] 0.138 µM | [12] 0.308 µM | [13] 0.195 µM | CD38, CD38 (gene 952) 0.141 µM | CD40, CD40 (gene 958) [14] 0.146 µM | CD69, CD69 (gene 969) 0.176 µM | [15] 0.327 µM | [16] 0.227 µM

Oc1c(Br)cc(Br)cc1Br
active: [17] 28.2 µM | CD40, CD40 (gene 958) [4] 13.9 µM | CD38, CD38 (gene 952) 30.3 µM | CD40, CD40 (gene 958) [14] 20 µM | CD69, CD69 (gene 969) 35 µM | [16] 20 µM
inactive: all other assays above

CCCCN(CCCC)C(=S)[S-].CCCCN(CCCC)C(=S)[S-].[Ni+2]
not listed: [2]
inactive: all other assays above

N#Cc1cccnc1
inactive: all assays above
